The results in this text go back to PubChem BioAssay (NCATS).

A short description of assay [1]: qHTS of pediatric cancer cell lines to identify multiple opportunities for drug repurposing: Primary screen for DAOY cells (AID 1347090). Note: nearly all actives have a fitted effect of over 55% in size. In a few lines: (§1)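 Viability measured as metabolically active cells via CellTiter-Glo luminescence following 48 hours of compound exposure, 11-point dilutions in confirmatory testing. 500-1,000 cells/well plated 5 hours before dosing; controls were DMSO and 2.3 µM bortezomib.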
A general note: qHTS replaces the single test concentration by a dilution series.

A short description of assay [2]: qHTS of pediatric cancer cell lines to identify multiple opportunities for drug repurposing: Primary screen for SK-N-MC cells (AID 1347093). In a few lines: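 Metabolically active cells were quantified by ATP-dependent luminescence (CellTiter-Glo, 15 min at room temperature) following 48 h treatment. Cells had been plated at 500-1,000 per well and settled for 5 h beforehand.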

Assay [3] is described as follows: qHTS of pediatric cancer cell lines to identify multiple opportunities for drug repurposing: Primary screen for NB-EBc1 cells (AID 1347095). In a few lines:
(§2)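 Phenotypic viability qHTS, 48 h compound exposure, CellTiter-Glo luminescence read-out; multi-concentration dosing so that potency and efficacy derive directly from the primary screen's curves.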

A short description of assay [4]: qHTS of pediatric cancer cell lines to identify multiple opportunities for drug repurposing: Primary screen for Saos-2 cells (AID 1347097). Note: nearly all actives have a fitted effect of over 40% in size. The essentials: as §2
The nature of assay [5]: qHTS of pediatric cancer cell lines to identify multiple opportunities for drug repurposing: Primary screen for NB1643 cells (AID 1347099). Note: nearly all actives have a fitted effect of over 50% in size. In a few lines:
as §2

Assay [6] is described as follows: qHTS of pediatric cancer cell lines to identify multiple opportunities for drug repurposing: Primary screen for A673 cells (AID 1347092). Note: nearly all actives have a fitted effect of over 45% in size. In a few lines:
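A673 cells (500-1,000 cells/well in growth media) were pre-incubated 5 h at 37 degrees C, then exposed to compounds for 48 h. Viability was read as CellTiter-Glo luminescence; concentration-response curves came directly from the primary screen.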

The nature of assay [7]: qHTS of pediatric cancer cell lines to identify multiple opportunities for drug repurposing: Primary screen for SK-N-SH cells (AID 1347098). Note: nearly all actives have a fitted effect of over 65% in size. In a few lines:
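Cells (500-1,000/well) rested 5 h, then received compounds for 48 h; metabolically active cells were measured by CellTiter-Glo luminescence. Final concentrations spanned up to 46 µM (MIPE, 11-point) or 0.59 nM-46 µM (NPC, 8-point) in primary screens, 11-point in follow-ups.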

Assay [8] can be described thus: qHTS of pediatric cancer cell lines to identify multiple opportunities for drug repurposing: Primary screen for BT-37 cells (AID 1347094). In a few lines: as §2
Assay [9] is described as follows: qHTS of pediatric cancer cell lines to identify multiple opportunities for drug repurposing: Primary screen for U-2 OS cells (AID 1347096). Note: nearly all actives have a fitted effect of over 50% in size. The essentials: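 Viability after 48 h compound treatment at 37C, 500-1,000 cells/well, read as ATP luminescence with CellTiter-Glo. Primary screens used 11-point (MIPE, 0.78 nM-46 µM) or 8-point (NPC, 0.59 nM-46 µM) final concentrations; follow-up screens used 11-point dilutions.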

A short description of assay [10]: qHTS of pediatric cancer cell lines to identify multiple opportunities for drug repurposing: Primary screen for SJ-GBM2 cells (AID 1347091). The essentials:
as §1

Results filed as inconclusive are left out. Active and inactive are the calls of the source. Calls come from the whole dose curve; as a rule, active = well fitted curve in the direction sought with a large enough effect; inconclusive = small, poorly fitted or top-dose-only effect, or another doubt; inactive = no such curve, though single readings can be large; an effect the other way counts as inactive or inconclusive.
Potency is the fitted concentration of half-maximal effect.

As for `CC(=O)c1ccc2c(c1)N(CCCN1CCC(CCO)CC1)c1ccccc1S2`, the Potency entry in assay [1], in assay [2], in assay [3], in [4] and in assay [5] was “inactive” in each case.
In the case of `COc1ccc(CN2CCN(C(c3ccc(F)cc3)c3ccc(F)cc3)CC2)c(OC)c1OC`, the Potency entry in [1] and in assay [5] was “inactive” throughout. Moreover, the Potency in [6] was 21.1 µM (active); in assay [7] it was 21.7 µM (active).
On to `O=C(OCCOCCO)c1ccccc1Nc1cccc(C(F)(F)F)c1`, for which the Potency result in [1], in [6], in assay [2], in assay [8], in assay [9] and in [5] was “inactive” throughout.
For `COC(=O)C1=C(C)NC(C)=C(C(=O)O[C@@H]2CCCN(Cc3ccccc3)C2)[C@@H]1c1cccc([N+](=O)[O-])c1`, the Potency entry in assay [1], in [6] and in assay [5] was “inactive” in each case. Moreover, the Potency in assay [7] is 30.7 µM (active).
For the compound `CN1CCCC(CC2c3ccccc3Sc3ccccc32)C1` (stereo unspecified), the Potency entry in assay [1], in [3], in assay [9] and in assay [5] was “inactive” in each case. Moreover, in assay [2], the Potency was 23.7 µM (active).
For the compound `CCCCCCc1ccc(O)cc1O`, the Potency result in assay [1], in assay [2], in assay [8], in [9] and in assay [5] was “inactive” throughout.
`C[n+]1c2cc(N)ccc2cc2ccc(N)cc21` (tested in a mixture with another compound): the Potency in [1] is 21.1 µM (active); in assay [6] it was 5.31 µM (active); in assay [2] it was 8.41 µM (active); in assay [8], 3.47 µM (active); in [3], 11.9 µM (active); in assay [9] it was 13.3 µM (active). Also, the Potency in assay [7] was 3.86 µM (active); in assay [5] it was 7.5 µM (active).
As to `Oc1c(Cl)cc(Cl)cc1Sc1cc(Cl)cc(Cl)c1O`, the Potency entry in assay [1], in [6] and in assay [8] was “inactive” throughout.
Consider `CCCCCCCCCCCCCCNCCO`, for which the Potency result in assay [1], in assay [10], in assay [2], in assay [8], in assay [3] and in [4] was “inactive” throughout. In addition, the Potency entry in assay [7] and in assay [5] was “inactive” each time.
For `O=C(COc1ccc(Cl)cc1)N1CCN(Cc2ccc3c(c2)OCO3)CC1`, the Potency entry in assay [1], in [10], in assay [2], in assay [8], in assay [4] and in assay [7] was “inactive” in each case. For the same compound, the Potency entry in assay [5] is “inactive”.
Consider `CCN1CCC[C@H]1CNC(=O)c1c(OC)ccc(Br)c1OC`, for which the Potency result in assay [1], in assay [10], in [2], in assay [8], in assay [4] and in assay [7] was “inactive” throughout. In [5], the Potency entry was “inactive”.
As to `COc1cccc2c1C(=O)c1c(O)c3c(c(O)c1C2=O)C[C@@](O)(C(=O)CO)C[C@@H]3O[C@H]1C[C@H](N)[C@H](O)[C@H](C)O1`, the Potency in assay [1] was 4.22 µM (active); in assay [2], 0.668 µM (active); in assay [8], 0.347 µM (active); in [3] it was 0.133 µM (active); in [9] it was 13.3 µM (active); in [4], 13.3 µM (active). The Potency in assay [7] is 0.217 µM (active); in assay [5] it was 0.473 µM (active).
Regarding `COc1cccc(CCc2ccccc2OCC(CN(C)C)OC(=O)CCC(=O)O)c1` (stereo unspecified), the Potency entry in assay [1], in [8], in assay [3], in assay [4] and in assay [5] was “inactive” each time. The Potency in assay [7] was 17.2 µM (active).
In the case of `NC(=NCCCCCCN=C(N)/N=C(\N)Nc1ccc(Cl)cc1)/N=C(\N)Nc1ccc(Cl)cc1`, the Potency in [1] is 21.1 µM (active); in assay [6], 21.1 µM (active); in assay [4], 26.6 µM (active); in [7] it was 7.7 µM (active).
For the compound `CN(C)CC/C=C1\c2ccccc2Sc2ccc(Cl)cc21`, the Potency entry in assay [1], in [9] and in assay [5] was “inactive” in each case.
For the compound `C[C@@H]1CN(CCCn2c3ccccc3c3ccccc32)C[C@H](C)N1`, the Potency result in assay [1], in assay [3], in [9] and in assay [5] was “inactive” each time. Further, in [7], the Potency was 9.7 µM (active).
`CCCC(=O)O[C@]1(C(=O)CO)CC[C@H]2[C@@H]3CCC4=CC(=O)CC[C@]4(C)[C@H]3[C@@H](O)C[C@@]21C`: the Potency entry in [10], in assay [2], in assay [8], in assay [3], in assay [9] and in [4] was “inactive” throughout. In addition, the Potency result in [7] and in [5] was “inactive” each time.
Take `Cc1ccccc1C(=O)Nc1ccc(C(=O)N2CCCC(N(C)C)c3ccccc32)cc1` (stereo unspecified): the Potency in assay [10] is 9.44 µM (active); in [6] it was 8.41 µM (active); in assay [2], 6.68 µM (active); in assay [3], 2.99 µM (active); in assay [4] it was 6.68 µM (active). Besides, in [9], the Potency entry is “inactive”.
On to `CN1CCC(=C2c3ccccc3Sc3ccccc32)CC1`, for which the Potency entry in assay [1], in assay [3], in assay [9] and in assay [5] was “inactive” throughout. Further, in assay [7], the Potency was 19.4 µM (active).
In the case of `O=C(CCCN1CCC(O)(c2ccc(Br)cc2)CC1)c1ccc(F)cc1`, the Potency in assay [10] is 21.1 µM (active); in [8], 0.001 µM (active); in assay [5], 0.0237 µM (active). For the same compound, the Potency entry in assay [6], in assay [2], in [3], in assay [9], in assay [4] and in assay [7] was “inactive” in each case.
